Laboratory results as given in PubChem BioAssay (NCATS).
Records with an inconclusive call do not appear. Active and inactive are the calls of the source. The call rests on the fitted dose curve; in most records, active means well fitted curve in the direction sought with a large enough effect; inconclusive means small, poorly fitted or top-dose-only effect, or another doubt; inactive means no such curve, though single readings can be large; an effect the other way counts as inactive or inconclusive. Numbered stars: 1 amine (or outer) side, 2 acyl side, 3 side chain; on linkers, the order of the positions; unused ones are H or OH. Square brackets hold non-standard residues; d marks the D form. Peptide text beside a SMILES is read from it. X2 = CC(C)=CCc1cc(C(O)C(N[*:1])C(=O)[*:2])ccc1O

Key:
[1] = biological target: Cellular tumor antigen p53 (Homo sapiens) (UniProt P04637); assay: Primary qHTS for small molecule compounds that upregulate eGFP-tagged delta133p53alpha (in N-terminal) cells. (AID 2060322); conditions: NCI-H358 eGFP-delta133p53alpha fluorescence, 24 h; activation: active compounds read high;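 further: 0% = DMSO vehicle and 100% = reference activator; nearly all actives have a fitted effect of over 75% in size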
Chain of Cellular tumor antigen p53 (Homo sapiens) (P04637 whole entry, looked up): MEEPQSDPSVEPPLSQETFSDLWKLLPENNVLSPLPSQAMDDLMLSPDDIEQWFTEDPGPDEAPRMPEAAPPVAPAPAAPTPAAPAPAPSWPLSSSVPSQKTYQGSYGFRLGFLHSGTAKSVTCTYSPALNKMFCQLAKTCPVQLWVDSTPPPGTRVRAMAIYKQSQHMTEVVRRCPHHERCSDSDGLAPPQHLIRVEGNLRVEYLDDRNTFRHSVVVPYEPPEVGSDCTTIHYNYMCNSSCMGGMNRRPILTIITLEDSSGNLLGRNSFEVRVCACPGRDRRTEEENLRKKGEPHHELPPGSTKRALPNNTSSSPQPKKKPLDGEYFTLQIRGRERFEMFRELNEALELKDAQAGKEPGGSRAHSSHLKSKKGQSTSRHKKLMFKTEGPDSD
In short: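 NCI-H358 cells pre-induced 24 h with 10 ng/ml doxycycline to express N-terminal eGFP-delta133p53alpha, then dosed 24 h at 37C without doxycycline; fixed, Hoechst-stained, GFP intensity by laser scanning cytometry, normalized to DMSO (0%) and 57.5 uM 5-azacytidine (100%).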

[2] = biological target: Aldehyde dehydrogenase, mitochondrial (Homo sapiens) (UniProt P05091); assay: qHTS for Inhibitors of the Aldehyde Dehydrogenase Family (ALDH2) Primary screen (AID 2061308); conditions: ALDH2 enzyme inhibition qHTS, 1536-well; series mostly up to 56 µM;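 further: plate controls were vehicle for no effect and reference inhibitor for full effect; nearly all actives have a fitted effect of over 55% in size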
[3] = biological target: Retinaldehyde dehydrogenase 3 (Homo sapiens) (UniProt P47895); assay: qHTS for Inhibitors of the Aldehyde Dehydrogenase Family (ALDH1A3) Primary screen (AID 2061315); conditions: ALDH inhibition qHTS; series mostly up to 56 µM;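 further: plate controls were DMSO vehicle for no effect and reference inhibitor for full effect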

C=C1C[C@]23C[C@H]1CC[C@H]2[C@@]12C=C[C@H](O)[C@@](C)(C(=O)O1)[C@H]2[C@@H]3C(=O)O
inactive: activation [1] -28.2% | Potency [2] | Potency [3]

C=C1[C@@H]2CC[C@@H]3[C@@](CCC4C(C(=O)O)(C(=O)O)C[C@@H](O[C@@H]5O[C@H](CO)[C@@H](O)[C@H](O)[C@H]5OC(=O)CC(C)C)C[C@]43C)(C2)[C@H]1O (some centres not stated)
inactive: activation [1] -16% | Potency [2] | Potency [3]

CC(C)=CCC/C(C)=C/CC/C(C)=C/CC[C@]1(C)CCc2cc(O)cc(C)c2O1
inactive: activation [1] -3.05% | Potency [2] | Potency [3]

CCCOC(c1cc2nccc(C(=O)O)c2[nH]1)c1ccccc1Cl (configuration not stated)
inactive: activation [1] 0.333% | Potency [2] | Potency [3]

O=C(O)CC(CCc1ccccc1)OC1OC(CO)C(O)C(O)C1O (configuration not stated)
inactive: activation [1] 3.57% | Potency [2] | Potency [3]

CC1=CCC[C@@H]2[C@@](C)(CCc3ccoc3)[C@H](C(=O)O)CC[C@@]12C
inactive: activation [1] 14.3% | Potency [2] | Potency [3]

CC(C)=CCc1cc(C(O)C2NC(=O)CNC(=O)C(Cc3c[nH]c4ccccc34)NC(=O)C3CCCN3C(=O)CNC(=O)C(C(C)C)NC(=O)CNC2=O)ccc1O (configuration not stated) (cyclo(G[X2]GVGPW); configuration not given here)
inactive: activation [1] -8.4% | Potency [2] | Potency [3]

COc1ccccc1[C@@H]1C2=C(CC(C)(C)CC2=O)Nc2n[nH]c(C(F)(F)F)c21
inactive: activation [1] 9.67% | Potency [2] | Potency [3]

COc1c2c(c(C)c3c1C(=O)OC3)O[C@@]1(C)CCC3(C(C)(C)O)OC(=O)CC[C@]3(C)[C@H]1C2 (some centres not stated)
inactive: activation [1] 4.58% | Potency [2] | Potency [3]

COC(=O)C1=COC(O[C@@H]2O[C@H](COC(=O)/C=C/c3ccc(O)cc3)[C@@H](O)[C@H](O)[C@H]2O)C2C(CO)=CCC12 (some centres not stated)
inactive: activation [1] -23.7% | Potency [2] | Potency [3]

CC1CCC2C(C)(C)C(O)CCC2(C)C12Cc1c(O)cc3c(c1O2)CN=C3N (configuration not stated)
inactive: activation [1] 12.5% | Potency [2] | Potency [3]

C=C(C)[C@H]1C[C@@H](O)C(=C)CC[C@@H](O)C(=C)[C@@H](O)C1
inactive: activation [1] -8.04% | Potency [2] | Potency [3]

Fc1ccc(N2CCCCC2)c(NC(=S)c2ccncc2)c1
inactive: activation [1] -8.04% | Potency [2] | Potency [3]

CC1=CC23[C@H](C=C(C(=O)O)[C@@H]2COC(=O)[C@]3(O)CO)[C@@H]1C (some centres not stated)
inactive: activation [1] -6.87% | Potency [2] | Potency [3]
